Source: PubChem BioAssay (NCI)
The panel holds about 79,000 compounds, 15% with a hit somewhere; the sample as a whole holds those more often. Active and inactive are the calls of the source. Cut-off read from the data, not from the text of the source: active = growth inhibition above about 70%; inactive = the rest.

Key:
[1] = NCI Yeast Anticancer Drug Screen. Data for the rad50 strain (AID 155);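 note: 0% = growth of vehicle-only cultures of the same strain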; settings: S. cerevisiae rad50 strain growth inhibition, hits give high values
In short: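 Yeast carrying a defined DNA repair defect were exposed to test compounds, and growth was compared with vehicle-treated controls to give percent inhibition.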

[2] = NCI Yeast Anticancer Drug Screen. Data for the mec2-1 strain (AID 157); settings: S. cerevisiae mec2-1 strain, hits give high values
In short: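 Growth inhibition is read against vehicle-treated controls after compound exposure of the mec2-1 yeast strain, which is defective in DNA damage repair or cell cycle control.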

[3] = NCI Yeast Anticancer Drug Screen. Data for the sgs1 mgt1 strain (AID 161);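 note: 0% = growth of cultures given vehicle only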; settings: S. cerevisiae sgs1 mgt1 strain, hits give high values
In short: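 This yeast growth screen uses a strain with defined DNA-repair lesions; compound-treated growth is compared with vehicle-treated growth.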

[4] = NCI Yeast Anticancer Drug Screen. Data for the cln2 rad14 strain (AID 165);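 note: 0% = growth equal to vehicle treated cultures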; settings: S. cerevisiae cln2 rad14 strain, hits give high values
In short: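 Growth inhibition, relative to vehicle-treated controls, is the read-out. The test organism is a yeast strain with defined genetic alterations, cln2 rad14.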

[5] = NCI Yeast Anticancer Drug Screen. Data for the bub3 strain (AID 167); settings: S. cerevisiae bub3 mutant strain, hits give high values
In short: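 Compounds were applied to a genetically altered yeast strain carrying a cell-cycle control defect. Growth inhibition was scored against vehicle-treated controls.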

[6] = NCI Yeast Anticancer Drug Screen. Data for the mlh1 rad18 strain (AID 175); settings: S. cerevisiae mlh1 rad18 strain growth inhibition, hits give high values
In short: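 Cells of a genetically altered yeast strain, deficient in DNA damage repair, were treated with compound. Their growth was then compared with that of vehicle-treated cultures to give inhibition.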

[7] = at 5.0 µM (retest, dose inferred, filed as 0.5)
[8] = at 50.0 µM (retest, dose inferred, filed as 5.0)

Measured: growth inhibition

COC1C=COC2(C)Oc3c(C)c(O)c4c(O)c(c(C5SCCS5)c(O)c4c3C2=O)NC(=O)/C(C)=C\C=CC(C)C(O)C(C)C(O)C(C)C(OC(C)=O)C1C (stereo not given)
inactive: [1]; [7] -3% | [2]; [7] 1% | [3]; [7] -5% | [3]; [8] 34% | [3]; at 50.0 µM 41.5% | [4]; [7] 14% | [5]; [7] 2% | [6]; [7] 4%
active: [1]; [8] 96% | [1]; at 50.0 µM 94.7% | [2]; [8] 97% | [2]; at 50.0 µM 96.9% | [4]; [8] 97% | [4]; at 50.0 µM 95% | [5]; [8] 99% | [5]; at 50.0 µM 95.8% | [6]; [8] 97% | [6]; at 50.0 µM 95.4%

CNC(=O)c1ccc(OC)cc1C1(O)c2ccccc2CCc2ccccc21
active: [3]; [8] 78% | [3]; at 50.0 µM 80.5% | [5]; [8] 87% | [6]; [8] 76%
inactive: [1]; [7] 40% | [1]; [8] 64% | [1]; at 50.0 µM 58.6% | [2]; [7] 34% | [2]; [8] 49% | [2]; at 50.0 µM 45% | [3]; [7] 36% | [4]; [7] 27% | [4]; [8] 49% | [4]; at 50.0 µM 46.4% | [5]; [7] 37% | [5]; at 50.0 µM 58.8% | [6]; [7] 46% | [6]; at 50.0 µM 58.8%

O=Nc1ccccc1N=O
active: [1]; [8] 99% | [1]; at 50.0 µM 99.5% | [2]; [8] 99% | [2]; at 50.0 µM 99.4% | [3]; [8] 99% | [3]; at 50.0 µM 99.2% | [4]; [8] 97% | [4]; at 50.0 µM 98.3% | [5]; [7] 80% | [5]; [8] 99% | [5]; at 50.0 µM 99.3% | [6]; [7] 91% | [6]; [8] 99% | [6]; at 50.0 µM 99.4%
inactive: [1]; [7] 48% | [2]; [7] 30% | [3]; [7] 59% | [4]; [7] 36%

CC(CO)(Nc1ccc([N+](=O)[O-])cc1[N+](=O)[O-])C(=O)O (stereo not given)
active: [1]; [8] 99% | [1]; at 50.0 µM 97.1% | [2]; [8] 99% | [2]; at 50.0 µM 99% | [3]; at 50.0 µM 98.1% | [4]; [8] 99% | [4]; at 50.0 µM 70.1% | [5]; [8] 99% | [5]; at 50.0 µM 95% | [6]; [8] 99% | [6]; at 50.0 µM 97.5%
inactive: [1]; [7] 21% | [2]; [7] 14% | [3]; [7] 10% | [3]; [8] -22% | [4]; [7] 1% | [5]; [7] 1% | [6]; [7] 6%

COc1cc(N=Nc2cccc(S(N)(=O)=O)c2)c2ccccc2c1N
inactive: [1]; [7] -6% | [2]; [7] -2% | [3]; [7] 2% | [4]; [7] 34% | [5]; [7] -5% | [6]; [7] 5%
active: [1]; [8] 98% | [1]; at 50.0 µM 95.3% | [2]; [8] 99% | [2]; at 50.0 µM 97.7% | [3]; [8] 99% | [3]; at 50.0 µM 97.4% | [4]; [8] 98% | [4]; at 50.0 µM 95.5% | [5]; [8] 99% | [5]; at 50.0 µM 94.4% | [6]; [8] 98% | [6]; at 50.0 µM 95.8%

COc1ccc(CC2C(=O)NC(C)C(=O)N(C)C3Cc4ccc(cc4)Oc4cc(ccc4O)CC(C(=O)NC(C)C(=O)NC(C)C(=O)N2C)N(C)C3=O)cc1 (stereo not given)
inactive: [1]; [7] -6% | [1]; [8] 54% | [1]; at 50.0 µM 61.1% | [2]; [7] 25% | [2]; [8] 64% | [2]; at 50.0 µM 39.8% | [3]; [7] 25% | [3]; [8] 48% | [3]; at 50.0 µM 66.5% | [4]; [7] 46% | [5]; [7] 16% | [5]; [8] 64% | [5]; at 50.0 µM 59.6% | [6]; [7] -1% | [6]; at 50.0 µM 53.5%
active: [4]; [8] 72% | [4]; at 50.0 µM 70.5% | [6]; [8] 77%

O=C1CCC/C(c2ccccc2)=N\N=C/1c1ccccc1
inactive: [1]; [7] 7% | [1]; [8] 12% | [1]; at 50.0 µM 54.8% | [2]; [7] 10% | [2]; [8] 16% | [2]; at 50.0 µM -6.6% | [3]; [7] 10% | [3]; [8] 34% | [3]; at 50.0 µM 21.6% | [4]; [7] 8% | [4]; [8] 12% | [4]; at 50.0 µM -5.1% | [5]; [7] 11% | [5]; [8] 33% | [5]; at 50.0 µM 24.3% | [6]; [7] 4% | [6]; [8] 18% | [6]; at 50.0 µM 23.6%

COc1ccc(-c2cscc2N)cc1
inactive: [1]; [7] -7% | [1]; at 50.0 µM 67.5% | [2]; [7] -15% | [2]; [8] 46% | [3]; [7] -9% | [3]; [8] 38% | [3]; at 50.0 µM 51.9% | [4]; [7] -6% | [4]; at 50.0 µM 46.1% | [5]; [7] -19% | [6]; [7] -1% | [6]; [8] 56%
active: [1]; [8] 72% | [2]; at 50.0 µM 87.2% | [4]; [8] 89% | [5]; [8] 91% | [5]; at 50.0 µM 92.2% | [6]; at 50.0 µM 89%

O=C1Sc2sc(=S)sc2SC1c1ccccc1 (stereo not given)
inactive: [1]; [7] -4% | [1]; at 50.0 µM 40.5% | [2]; [7] -1% | [2]; at 50.0 µM 36.5% | [3]; [7] 5% | [4]; [7] -1% | [4]; at 50.0 µM 58.1% | [5]; [7] -4% | [5]; at 50.0 µM 32.6% | [6]; [7] 2%
active: [1]; [8] 87% | [2]; [8] 91% | [3]; [8] 98% | [3]; at 50.0 µM 82.2% | [4]; [8] 79% | [5]; [8] 95% | [6]; [8] 97% | [6]; at 50.0 µM 90.5%

Brc1ccc(C2SCc3nc4ccccc4n32)cc1 (stereo not given)
active: [1]; [8] 89% | [1]; at 50.0 µM 74.5% | [3]; at 50.0 µM 96.1% | [5]; [8] 88% | [5]; at 50.0 µM 92.3% | [6]; at 50.0 µM 78.7%
inactive: [1]; [7] 2% | [2]; [7] 7% | [2]; [8] 51% | [2]; at 50.0 µM 24.8% | [3]; [7] 12% | [3]; [8] 57% | [4]; [7] -10% | [4]; [8] 37% | [4]; at 50.0 µM 56.6% | [5]; [7] -2% | [6]; [7] -2% | [6]; [8] 54%
